# Laboratory results published in PubChem BioAssay (Tox21).
# Active and inactive are the calls of the source. A call without a number means that no potency is given here. Unless noted, calls come from the whole dose curve; as a rule, active = well fitted curve in the direction sought with a large enough effect in the repeat runs; inconclusive = weak or mixed curves; inactive = no such curve, though single readings can be large; an effect the other way counts as inactive or inconclusive.
# Legend:
# [1] = qHTS assay to identify small molecule antagonists of the thyroid receptor (TR) signaling pathway - cell viability counter screen (AID 743064); note: nearly all actives have a fitted effect of over 50% in size; note: potency is the fitted concentration of half-maximal effect
# Method in brief: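 Counter screen for cytotoxicity: compound plus T3 (1 nM final) on GH3.TRE-Luc cells, 23.5 h at 37 °C, then fluorescence viability readout with CellTiter-Fluor.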
# [2] = qHTS assay to identify small molecule antagonists of the thyroid receptor (TR) signaling pathway (AID 743065); note: nearly all actives have a fitted effect of over 55% in size; note: potency is the fitted concentration of half-maximal effect
# Method in brief: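 Antagonism measured as loss of luciferase signal in GH3 cells stably carrying a TRE-luciferase reporter, co-treated with compound and T3 (1 nM final) for 23.5 h at 37 C. Viability was read in the same well by CellTiter-Fluor.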
# [3] = system: thyroid hormone receptor (rat, GH3 cells); experiment: qHTS assay to identify small molecule agonists of the thyroid receptor (TR) signaling pathway (AID 743066; calls by dose curve)
# [4] = target: Estrogen receptor (Homo sapiens) (UniProt P03372); experiment: qHTS assay to identify small molecule antagonists of the estrogen receptor alpha (ER-alpha) signaling pathway (AID 743069; active = well fitted curve in the direction sought with a large enough effect in the signal ratio in the repeat runs, not every such curve was filed as active; inconclusive = weak or mixed curves, or effect the other way; inactive = no such curve, though single readings can be large or run the other way; the % refers to the signal ratio; note: potency is the fitted concentration of half-maximal effect)
# Method in brief: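 Fluorescence intensity from a beta-lactamase FRET substrate served as the read-out. Cells: HEK293 with stably integrated ER-alpha-UAS-bla reporter. Agonist 17beta-estradiol was co-added with compounds; incubation 18 hr at 37C, substrate 2 hr at room temperature.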
# [5] = qHTS assay to identify small molecule antagonists of the estrogen receptor alpha (ER-alpha) signaling pathway - cell viability counter screen (AID 743074; calls by dose curve; note: nearly all actives have a fitted effect of over 45% in size; note: potency is the fitted concentration of half-maximal effect)
# [6] = target: Estrogen receptor (Homo sapiens) (UniProt P03372); experiment: qHTS assay to identify small molecule agonists of the estrogen receptor alpha (ER-alpha) signaling pathway (AID 743075; calls by dose curve; note: potency is the fitted concentration of half-maximal effect)
# [7] = target: Estrogen receptor (Homo sapiens) (UniProt P03372); experiment: qHTS assay to identify small molecule agonists of the estrogen receptor alpha (ER-alpha) signaling pathway using the BG1 cell line (AID 743079); conditions: BG1Luc4E2 cells, ERE-luciferase agonist, 22 h; activation: at 70.3 µM (top of the series); note: nearly all actives have a fitted effect of over 20% in size; note: potency is the fitted concentration of half-maximal effect
# [8] = qHTS assay to identify small molecule antagonists of the estrogen receptor alpha (ER-alpha) signaling pathway using the BG1 cell line (AID 743080; calls by dose curve;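 note: BG1 cells stimulated with 17beta-estradiol alongside compound; nearly all actives have a fitted effect of over 25% in size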; note: potency is the fitted concentration of half-maximal effect)
# Method in brief: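 Seeding, 24 h rest, compound transfer from DMSO, 17beta-estradiol addition, 21.5 h incubation, CellTiter-Fluor (30 min, 37 C), then ONE-Glo (30 min, room temperature): this sequence was run on BG1-Luc-4E2 reporter cells.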
# [9] = qHTS assay to identify small molecule antagonists of the estrogen receptor alpha (ER-alpha) signaling pathway using the BG1 cell line - cell viability counter screen (AID 743081);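 note: compound given together with 17beta-estradiol as the ER stimulus; nearly all actives have a fitted effect of over 45% in size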; note: potency is the fitted concentration of half-maximal effect
# Aromatase (Homo sapiens) = Aromatase (Homo sapiens) (UniProt P11511); experiment: qHTS assay to identify aromatase inhibitors (AID 743083); note: nearly all actives have a fitted effect of over 55% in size; note: potency is the fitted concentration of half-maximal effect
# [10] = qHTS assay to identify aromatase inhibitors - cell viability counter screen (AID 743084);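 note: cells stimulated with testosterone during compound exposure; nearly all actives have a fitted effect of over 55% in size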
# [11] = target: Aryl hydrocarbon receptor (Homo sapiens) (UniProt P35869); experiment: qHTS assay to identify small molecule that activate the aryl hydrocarbon receptor (AhR) signaling pathway (AID 743085); note: nearly all actives have a fitted effect of over 15% in size; note: potency is the fitted concentration of half-maximal effect;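 for activation: HG2L7.5c1 human HepG2 liver cells with stably integrated DRE-driven firefly reporter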
# Method in brief: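 Measured in HG2L7.5c1 cells: CellTiter-Fluor signal (30 min incubation, 37C) for viability, then luciferase luminescence (30 min, room temperature). Compound contact time was 24 h at 37C, following a 5 h pre-incubation.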
# [12] = qHTS assay to identify small molecule that activate the aryl hydrocarbon receptor (AhR) signaling pathway - cell viability counter screen (AID 743086);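 note: HepG2 liver cells carrying the AhR DRE luciferase reporter; nearly all actives have a fitted effect of over 45% in size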
# Method in brief: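 Cytotoxicity counter screen: CellTiter-Fluor signal (30 min, 37 C) in 4000 HepG2 cells/well carrying the DRE-luciferase reporter, following 24 h compound exposure at 37 C.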
# [13] = target: Peroxisome proliferator-activated receptor gamma (Homo sapiens) (UniProt P37231); experiment: qHTS assay to identify small molecule agonists of the peroxisome proliferator-activated receptor gamma (PPARg) signaling pathway (AID 743094; active = well fitted activation curve with a large enough effect in the signal ratio in the repeat runs, not every such curve was filed as active; inconclusive = weak or mixed curves, or effect the other way; inactive = no such curve, though single readings can be large or run the other way; the % refers to the signal ratio)
# Method in brief: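 Agonist activity was taken from a beta-lactamase reporter (FRET substrate, 1 h at room temperature) in HEK293H cells carrying a PPARg UAS-bla construct. Compounds in DMSO were incubated 17 h at 37C after a 5 h cell pre-incubation.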
# [14] = qHTS assay to identify small molecule phospholipidosis (PLD) inducers (AID 1259344; active = well fitted curve in the direction sought with a large enough effect; inconclusive = small, poorly fitted or top-dose-only effect, or another doubt; inactive = no such curve, though single readings can be large; an effect the other way counts as inactive or inconclusive)
# Method in brief: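 Accumulated phospholipid, stained red by LipidTOX during 24 h compound treatment of HepG2 cells at 37 C, is quantified from images as pit number and intensity, normalised per cell using Hoechst-stained nuclei.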
# [15] = target: Nuclear receptor subfamily 1 group I member 2 (Homo sapiens) (UniProt O75469); experiment: CYP3A4 induction through human pregnane X receptor (PXR) by small molecules, qHTS assay (AID 1346984); note: nearly all actives have a fitted effect of over 40% in size; note: potency is the fitted concentration of half-maximal effect
# Method in brief: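 Read-out is luminescence after One-Glo addition, following a 3 hr, 37C incubation with Luciferin-IPA CYP3A4 substrate (3uM final). Before that, compounds were on DPX-2 cells (HepG2 co-transfected with PXR element plus CYP3A4-promoter luciferase) for 24 hr at 37C.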
# [16] = target: Nuclear receptor subfamily 1 group I member 2 (Homo sapiens) (UniProt O75469); experiment: Human pregnane X receptor (PXR) activation by small molecules, qHTS assay (AID 1346985); note: nearly all actives have a fitted effect of over 40% in size; note: potency is the fitted concentration of half-maximal effect
# Method in brief: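 DPX-2 cells (HepG2 co-transfected with a PXR response element and a CYP3A4-promoter luciferase construct) were seeded at 2,000 per well, rested 5 hr at 37C, then exposed to DMSO-dissolved compounds for 24 hr. Activation was read as luciferase luminescence.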
# Chain of Aryl hydrocarbon receptor (Homo sapiens) (P35869 whole entry, looked up): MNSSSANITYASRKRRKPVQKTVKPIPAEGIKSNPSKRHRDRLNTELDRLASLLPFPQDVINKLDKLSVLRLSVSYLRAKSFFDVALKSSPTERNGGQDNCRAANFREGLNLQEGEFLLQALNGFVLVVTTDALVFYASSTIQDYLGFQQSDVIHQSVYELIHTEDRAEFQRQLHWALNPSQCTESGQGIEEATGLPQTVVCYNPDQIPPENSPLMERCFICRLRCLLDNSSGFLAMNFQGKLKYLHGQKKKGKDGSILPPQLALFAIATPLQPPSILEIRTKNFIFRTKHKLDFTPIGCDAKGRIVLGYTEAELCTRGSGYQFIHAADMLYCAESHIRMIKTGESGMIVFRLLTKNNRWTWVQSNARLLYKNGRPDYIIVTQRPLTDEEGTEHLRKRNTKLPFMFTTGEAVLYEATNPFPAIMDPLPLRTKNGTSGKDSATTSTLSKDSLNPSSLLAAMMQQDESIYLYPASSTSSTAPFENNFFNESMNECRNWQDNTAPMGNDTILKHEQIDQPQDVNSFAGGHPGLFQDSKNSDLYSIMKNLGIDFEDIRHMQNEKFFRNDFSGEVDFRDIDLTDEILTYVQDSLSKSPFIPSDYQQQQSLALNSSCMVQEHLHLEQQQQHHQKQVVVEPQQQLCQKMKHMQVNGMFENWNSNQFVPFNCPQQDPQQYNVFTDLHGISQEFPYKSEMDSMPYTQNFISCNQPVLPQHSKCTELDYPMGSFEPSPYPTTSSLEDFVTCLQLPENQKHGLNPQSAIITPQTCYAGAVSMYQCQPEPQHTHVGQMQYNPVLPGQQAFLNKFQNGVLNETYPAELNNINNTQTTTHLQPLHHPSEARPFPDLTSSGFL
# Chain of Estrogen receptor (Homo sapiens) (P03372 whole entry, looked up): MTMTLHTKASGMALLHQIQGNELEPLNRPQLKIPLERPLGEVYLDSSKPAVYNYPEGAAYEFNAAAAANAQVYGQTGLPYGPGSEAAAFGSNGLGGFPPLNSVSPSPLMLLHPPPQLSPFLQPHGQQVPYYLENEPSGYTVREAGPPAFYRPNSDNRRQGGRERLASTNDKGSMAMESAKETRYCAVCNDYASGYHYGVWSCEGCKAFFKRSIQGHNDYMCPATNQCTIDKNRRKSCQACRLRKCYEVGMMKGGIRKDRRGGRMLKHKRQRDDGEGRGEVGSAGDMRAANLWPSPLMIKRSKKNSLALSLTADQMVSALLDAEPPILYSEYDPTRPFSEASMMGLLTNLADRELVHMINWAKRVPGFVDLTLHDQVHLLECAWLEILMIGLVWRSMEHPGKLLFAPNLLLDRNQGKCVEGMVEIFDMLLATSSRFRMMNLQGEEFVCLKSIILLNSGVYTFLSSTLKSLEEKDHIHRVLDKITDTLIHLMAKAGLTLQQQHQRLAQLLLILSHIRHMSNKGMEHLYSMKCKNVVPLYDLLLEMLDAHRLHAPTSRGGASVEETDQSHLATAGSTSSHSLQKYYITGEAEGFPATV
# Chain of Peroxisome proliferator-activated receptor gamma (Homo sapiens) (P37231 whole entry, looked up): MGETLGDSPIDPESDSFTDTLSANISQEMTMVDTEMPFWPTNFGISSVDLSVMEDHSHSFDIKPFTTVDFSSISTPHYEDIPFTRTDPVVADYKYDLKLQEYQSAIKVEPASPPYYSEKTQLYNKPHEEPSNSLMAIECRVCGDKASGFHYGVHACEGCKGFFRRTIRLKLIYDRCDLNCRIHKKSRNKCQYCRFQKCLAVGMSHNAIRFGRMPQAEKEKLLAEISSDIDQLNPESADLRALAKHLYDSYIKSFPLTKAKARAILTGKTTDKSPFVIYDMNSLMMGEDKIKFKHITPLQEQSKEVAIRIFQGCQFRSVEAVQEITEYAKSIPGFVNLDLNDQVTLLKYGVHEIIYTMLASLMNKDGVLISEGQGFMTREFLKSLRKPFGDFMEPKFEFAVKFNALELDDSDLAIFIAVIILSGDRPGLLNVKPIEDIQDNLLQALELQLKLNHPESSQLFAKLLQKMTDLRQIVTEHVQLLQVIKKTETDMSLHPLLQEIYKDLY
# Chain of Aromatase (Homo sapiens) (P11511 whole entry, looked up): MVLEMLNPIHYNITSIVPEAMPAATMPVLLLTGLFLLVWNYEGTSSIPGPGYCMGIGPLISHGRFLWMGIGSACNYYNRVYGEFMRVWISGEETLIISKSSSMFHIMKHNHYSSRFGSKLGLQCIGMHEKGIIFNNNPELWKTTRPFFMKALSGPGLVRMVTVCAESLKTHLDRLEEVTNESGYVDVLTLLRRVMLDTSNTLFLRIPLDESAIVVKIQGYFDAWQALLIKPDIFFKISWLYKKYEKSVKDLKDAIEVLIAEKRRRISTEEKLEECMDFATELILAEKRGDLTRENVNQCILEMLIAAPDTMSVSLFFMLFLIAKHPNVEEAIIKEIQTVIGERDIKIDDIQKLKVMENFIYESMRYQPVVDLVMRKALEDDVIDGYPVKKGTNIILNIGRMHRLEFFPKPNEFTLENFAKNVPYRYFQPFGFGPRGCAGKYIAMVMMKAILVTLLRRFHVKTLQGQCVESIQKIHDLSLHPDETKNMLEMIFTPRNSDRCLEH
SMILES,Potency [1],Potency [2],Potency [3],Potency [4],Potency [5],Potency [6],Potency [7],Potency [8],Potency [9],Potency (Aromatase (Homo sapiens)),Potency [10],Potency [11],Potency [12],Potency [13],Potency [14],Potency [15],Potency [16]
CC1(O)CCC(C(C)(C)O)CC1 (stereo unspecified),inactive,inactive,inactive,inactive,inactive,inactive,inactive,inactive,inactive,inactive,inactive,inactive,inactive,inactive,inactive,inactive,inactive
C=CCCCCCCCCC(=O)OC,inactive,inactive,inactive,inactive,inactive,inactive,inactive,inactive,inactive,inactive,inactive,inactive,inactive,inactive,inactive,inactive,inactive
CN1C(=O)CN2CCc3ccccc3C2c2cc(Cl)ccc21 (stereo unspecified),–,–,–,inactive,inactive,inactive,inactive,21.1 µM (active),inactive,inactive,inactive,4.73 µM (active),inactive,inactive,inactive,3.16 µM (active),22.4 µM (active)
O=C(O)c1cc(O)c2c(c1)[O][Bi][O]2,inactive,–,inactive,–,inactive,0.012 µM [inconclusive] (active),0.0019 µM (active),inactive,inactive,inactive,inactive,–,inactive,inactive,inactive,inactive,inactive
FC(F)(F)C(F)(F)C(F)(F)C(F)(F)C(F)(F)C(F)(F)F,–,inactive,inactive,inactive,inactive,inactive,inactive,inactive,inactive,inactive,inactive,inactive,inactive,inactive,inactive,inactive,inactive
CO[C@H]1O[C@@H]2O[C@@]3(C)CC[C@H]4[C@H](C)CC[C@@H]([C@H]1C)[C@@]24OO3,inactive,–,inactive,inactive,inactive,inactive,inactive,inactive,inactive,inactive,inactive,inactive,inactive,inactive,inactive,inactive,–
CCCCCCCCCCCCCCCCOCCOCCOCCOCCOCCOCCOCCOCCOCCOCCOCCOCCOCCOCCOCCOCCOCCOCCOCCOCCO,29.8 µM (active),26.6 µM (active),inactive,4.25 µM [inconclusive] (active),21.3 µM (active),–,–,3.76 µM (active),23.7 µM (active),–,–,inactive,–,–,inactive,inactive,inactive
CC(=O)N[C@@H]([C@@H](O)[C@H](O)[C@H](O)CO)[C@@H](O)CC(=O)C(=O)O,inactive,inactive,inactive,–,inactive,–,–,–,inactive,inactive,inactive,inactive,inactive,inactive,inactive,inactive,inactive
CCCCCCCCCCCC(=O)OC[C@@H](O)C1OC[C@H](O)[C@H]1O (stereo partly specified),inactive,inactive,inactive,–,inactive,–,–,–,inactive,inactive,inactive,inactive,inactive,inactive,inactive,inactive,inactive
COc1ccc(-c2noc(CC(=O)O)c2-c2ccc(OC)cc2)cc1,inactive,inactive,inactive,–,inactive,–,–,–,inactive,inactive,inactive,inactive,inactive,–,inactive,inactive,inactive
C#C[C@]1(O)CC[C@H]2[C@@H]3CCC4=C/C(=N/O)CC[C@@H]4[C@H]3CC[C@@]21CC,29.8 µM (active),11.9 µM (active),–,–,inactive,0.151 µM [inconclusive] (active),0.0422 µM (active),–,inactive,23.7 µM (active),–,inactive,inactive,–,inactive,inactive,4.47 µM (active)
O=[n+]1ccn([O-])c2ccccc21,inactive,inactive,inactive,–,inactive,–,–,–,inactive,–,–,–,inactive,–,inactive,inactive,inactive
CO[C@H]1C=CO[C@@]2(C)Oc3c(C)c(O)c4c(O)c(c5c(nc6cc(C)ccn65)c4c3C2=O)NC(=O)/C(C)=C\C=C[C@H](C)[C@H](O)[C@@H](C)[C@@H](O)[C@@H](C)[C@H](OC(C)=O)[C@@H]1C,inactive,inactive,inactive,–,–,–,–,–,inactive,–,–,–,–,–,inactive,–,10 µM (active)
CC(C(=O)O)c1ccc(N2Cc3ccccc3C2=O)cc1 (stereo unspecified),–,7.5 µM (active),–,inactive,inactive,–,0.119 µM (active),16.8 µM (active),inactive,–,inactive,0.0596 µM (active),inactive,inactive,inactive,inactive,inactive
Cc1cc(C)c(NC(=O)C[C@H](CC(=O)O)c2cccc3ccccc23)c(C(=O)N2CCC3(CCCC3)CC2)c1,–,inactive,inactive,inactive,–,inactive,29.8 µM (active),inactive,inactive,inactive,inactive,inactive,inactive,inactive,inactive,inactive,–
